Test results: PubChem BioAssay AID686979 (National Center for Advancing Translational Sciences (NCATS), 2013)
The campaign covered roughly 420,000 compounds. About 50,000 (12%) were called active. Where a call stands in place of a potency, no number is given. Inconclusive results (about 26%) are left out. Calls follow the shape of the dose curve; as a rule, active = well fitted inhibition curve with a large enough effect; inconclusive = small, poorly fitted or top-dose-only effect; inactive = flat fitted curve, though single readings scatter. The sample as a whole holds a higher share of actives than the screen did.

Experiment: qHTS for Inhibitors of human tyrosyl-DNA phosphodiesterase 1 (TDP1): qHTS in cells in presence of CPT; also: nearly all actives have a fitted effect of over 55% in size
Conditions: chicken DT40 Tdp1-/-;hTDP1 cells + 20 nM CPT, ATP luminescence, 48 h; series mostly up to 46.2 µM
Source text: Human tyrosyl-DNA phosphodiesterase 1 (TDP1) is a novel repair gene, and we propose to use it as a new target for anticancer drug development. TDP1 is not an essential protein, but under treatment with topoisomerase I poison (camptothecin: CPT), TDP1 works as a critical factor for cell survival. To directly identify novel TDP1 inhibitors active in a cellular environment, we have knocked-out the Tdp1 gene in chicken DT40 cells (Tdp1-/-) and generated a complemented counterpart cells that contains a stable transfection of the human TDP1 gene (Tdp1-/-;hTDP1 cells). For the primary screen, Tdp1-/-;hTDP1 cells will be exposed to small molecules in the presence or absence of CPT, and their growth kinetics will be evaluated after 48 hours by measuring ATP activity. […] The hit compounds will then be evaluated in the presence or absence of CPT using Tdp1-/- cells. […] In tertiary assays, biochemical gel-based assays will be used to assess whether the hit compounds specifically target TDP1. To this end, we have screened this cell line against the MLSMR in two primary screens. In one screen we add CPT and in the other we screen in the absence of CPT; this AID represents the screen where CPT was present. NIH Chemical Genomics Center [NCGC] NIH Molecular Libraries Probe Centers Network [MLPCN] MLPCN Grant: MH095538 Assay Submitter (PI): Yves Pommier, NCI
DT40-hTDP1 cells with 20 nM Camptothecin (add 20 microL of 1 mM CPT stock in 1 L of cell culture medium) were dispensed at 400 cells/5microL/well in tissue culture treated 1536-well white wall/solid bottom assay plates (Greiner Bio-One North America, NC, U.S.A.) using a Multidrop Combi 8 channel dispenser (Thermo Fisher, Waltham, MA, USA). 23 nL compounds and controls were transferred using the pin tool (Kalypsys, San Diego, CA, USA) to the assay plates. The assay plates were then incubated at 37 masculineC for a minimum 48 hr. Three microL of Cell Titer Glo solution was added to the plates and incubated at RT in dark for 30 min. Luminescence was read using ViewLux (Perkin Elmer) with 1 sec exposure slow speed, high gain and 2x binning.
Potency is read from the fitted curve at half-maximal effect.

Structure (SMILES) | Potency
COc1ccc(C(=O)C2CCCN(C(=O)c3ccc(OC)o3)C2)c(C)c1 (stereo not given) | 20.6 µM (active)
CCc1cc(-c2n[nH]c(=S)n2CC(C)C)cs1 | inactive
COc1ccccc1OCCCn1c(-c2ccc(Cl)cc2)nc2ccccc2c1=O | inactive
CCCN(CCC)S(=O)(=O)c1cc2c(cc1Br)CCN2C(=O)CC | 8.2 µM (active)
CCc1cc(-c2nnn(CCC3COCCO3)c2CC)ccc1-c1cn(Cc2ccc3ccccc3c2)nn1 (stereo not given) | 5.8 µM (active)
COc1ccc(C(=O)N2CCN(c3ccc(C(C)=O)cc3F)CC2)cc1S(=O)(=O)NC1CC1 | inactive
COc1ccc(Cn2c(=O)oc3ccccc32)cc1 | inactive
O=C(NC(=S)Nc1ccc(Cl)c(C(=O)O)c1)c1cncc(Br)c1 | inactive
Cc1cccc(C(=O)NNC(=O)c2cccc([N+](=O)[O-])c2)c1 | inactive
CC1CCCN(c2csc3ccc(F)cc3c2=O)C1 (stereo not given) | inactive
COc1ccc(/C=N/Nc2nc(-c3ccc(C)cc3)c(C#N)c(=O)[nH]2)cc1 | inactive
Cc1ccc(CCNC(=O)c2ccc(CS(=O)(=O)Cc3cccc(C)c3)o2)cc1 | 23.1 µM (active)
O=C(/C=C/c1ccc(Cl)c([N+](=O)[O-])c1)c1ccc(O)cc1 | 4.11 µM (active)
Cc1ccc(Cn2cc(C(=O)NN)c(=O)c3ccc(F)cc32)cc1 | inactive
CCOC(=O)c1ccc(NC(=S)Nc2cc(C)cc(C)n2)cc1 | inactive
Cc1[nH]c2ccccc2c1/C=C(/C#N)C(=O)NC(C)C | inactive
COc1ccc(NC(=O)C(CC(C)C)NS(=O)(=O)c2ccc3c(c2)CCN3C(C)=O)cc1OC (stereo not given) | inactive
COc1ccc(CCNS(=O)(=O)c2cccc3cccnc23)cc1OC | inactive
COC(=O)c1ccc(CSc2ccc(S(=O)(=O)N3CCCCC3)cn2)cc1 | inactive
Cc1cnc(NC(=O)CSc2nnc(C)s2)s1 | inactive
C/C(=C/C(=O)N1CCN(C)CC1)C(=O)O | inactive
CC1=C(C(N)=O)C(c2ccc(F)cc2)n2nc(CCCO)nc2N1 (stereo not given) | inactive

Structure (SMILES) | Potency
COC(=O)C1=C(C)N=C2SC(C)C(=O)N2C1/C=C/c1ccccc1 (stereo not given) | inactive
CS(=O)(=O)N1CCC2(CC1)CN(Cc1ccccc1)C2 | inactive
Cc1ccccc1C(=O)O | inactive
O=c1cc(-c2ccccc2)n2c(SCc3ccccc3)nnc2[nH]1 | inactive
C=CCn1c(SCC(N)=O)nnc1-c1cc2c(s1)CCC(CC)C2 (stereo not given) | inactive
O=C(NCc1ccccc1)c1ccc(S(=O)(=O)Nc2cccc(C(F)(F)F)c2)cc1 | inactive
COc1ccc(NC(=O)CCC(=O)Nc2cc(OC)c(NC(=O)c3ccco3)cc2OC)c(OC)c1 | inactive
CCN(CC)S(=O)(=O)c1ccc(NC(=O)CN(c2cccc(F)c2)S(C)(=O)=O)cc1 | inactive
COC(=O)c1c(NC(=O)COC(=O)[C@@H](NS(=O)(=O)c2ccccc2)C(C)C)sc2c1CCC2 | 18.4 µM (active)
CC(C)C1Cc2[nH][nH]c(=O)c2C(c2ccc(Cl)cc2)O1 (stereo not given) | inactive
O=C(Oc1ccc(F)cc1)N1CCOCC1 | inactive
COc1cccc(CNC(=O)CCC2CCCN(C(=O)c3cc(C)[nH]n3)C2)c1 (stereo not given) | inactive
O=C(O)C1CCCN1c1nc(Cl)ccc1[N+](=O)[O-] (stereo not given) | inactive
COc1ccc(Cl)cc1NC(=O)CCN1CCOCC1 | inactive
O=C(Cc1ccc(NC(=O)C2CCCN(C(=O)CCc3ccccc3)C2)cc1)Nc1ccc(C(=O)N2CCOCC2)cc1 (stereo not given) | 23.1 µM (active)
Cc1cccc(C)c1NC(=O)C(Cl)C(=O)c1ccccc1 (stereo not given) | 5.17 µM (active)
c1ccc(Cc2ccc(OCCn3ccnc3)cc2)cc1 | 20.6 µM (active)
COc1ccccc1C(=O)N/C(=C/c1ccc2c(c1)OCO2)C(=O)Nc1cccc(C(=O)O)c1 | inactive
COc1ccc(NC(=O)c2cccc3c2C(=O)N(CC2CCCO2)C3)cc1OC (stereo not given) | 23.1 µM (active)
CCC(C)N(C(=O)Cn1nc(C)c([N+](=O)[O-])c1C)C1CCS(=O)(=O)C1 (stereo not given) | inactive
COc1ccc(CNC(=O)COC(=O)c2sccc2C)cc1OC | inactive
Cc1cc(C)c(S(=O)(=O)N2CCC(C(=O)OCc3c(C)noc3C)CC2)c(C)c1 | inactive

Structure (SMILES) | Potency
CNC(=O)C(=O)N/N=C/c1ccccn1 | inactive
O=C(NCc1cccnc1)c1nc(-c2cccs2)no1 | inactive
Cc1[nH]c2ccccc2c1C(=O)COC(=O)C(C)C | inactive
CC(=O)NS(=O)(=O)c1ccc2c(c1)Cc1cc(S(=O)(=O)NC(C)=O)ccc1-2 | inactive
COc1cc(SC)ccc1C(=O)N(Cc1ccccc1)c1ccccc1 | inactive
CCn1c(=O)c(=O)[nH]c2c(=O)oc3ccc(S(=O)(=O)Nc4ccc(OC)cc4)cc3c21 | inactive
Cc1onc(-c2ccccc2)c1C(=O)N=C(N)c1ccc(Cl)cc1 | inactive
Cc1cccc(N2CCN(C(=O)c3cccc(S(=O)(=O)N4CCc5ccccc5C4)c3)CC2C)c1 (stereo not given) | 9.2 µM (active)
Cc1nc(SCC(=O)NC2CCCC2)[nH]c(=O)c1C | inactive
CCn1c(/C=C/Nc2ccccc2)[n+](CC)c2ccc(C(=O)OCC(F)(F)F)cc21 | 25.9 µM (active)
CN(C(=N)N)c1ccc(/C=C2\C=Cc3ccccc32)cc1 | 5.01 µM (active)
COCc1c(C(=O)OCC(=O)Nc2ccc(OC(F)F)cc2)oc2ccccc12 | inactive
O=C(NCc1ccco1)/C(=C\c1cccc([N+](=O)[O-])c1)NC(=O)c1ccco1 | inactive
Cc1nc2ccccc2nc1N/N=C/c1ccc(O)cc1O | 4.61 µM (active)
CS(=O)(=O)c1ccc(-c2nnc(NC(=O)c3ccc4c(c3)OCCO4)o2)cc1 | inactive
Cc1nnc(NC(=O)/C=C/c2ccco2)s1 | inactive
COc1ccc(C(CNC(=O)c2ccc(OCc3cscn3)cc2)N2CCCC2)cc1 (stereo not given) | inactive
O=C(COC(=O)c1ncc(Cl)c(Cl)c1Cl)NCc1cccs1 | inactive
c1ccc(Cc2cc[n+](Cc3ccccc3)cc2)cc1 | 23.1 µM (active)
CNc1nc(=O)n(C2CCCO2)cc1C (stereo not given) | inactive
COc1ccc(CC(N)c2csc(NC(=O)Nc3ccc(C(C)C)cc3)n2)cc1 (stereo not given) | 6.51 µM (active)
